Compounds with a hit are over-represented: about 18% of the library has one in this group of screens.
Six1-Eya2 blk: Six1/Eya2 interaction inhibition | Q15475+O00167 | AlphaScreen GST-Six1/His-Eya2 binding, biochemical; hits give low values | activity change, % (test concentration not listed) | 360,000 tested, 0.56% active | AID 651725; in the data active = activity change below about -65%; inconclusive = mostly about -30% to -63%
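Six1/Eya2 binding was read as AlphaScreen signal after compounds were pinned into GST-Six1 plus His-tagged Eya2 (5X stock 250/500 nM) in pH 8.0 Tris/NaCl/TCEP buffer, beads added, then incubated 1 h, 37 C, dark.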
DT40 TDP1 CPT: DT40-hTDP1 cell growth loss with CPT. chicken DT40 Tdp1-/-;hTDP1 cells + 20 nM CPT, ATP luminescence, 48 h. Potency, µM (titrated, usually from 46.2 µM), for the others: at the highest dose activity change, negative = growth inhibition, usual class: inhibitors. 420,000 tested, 12% active; also: potency is read from the fitted curve at half-maximal effect; nearly all actives have a fitted effect of over 55% in size
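Cell growth measured by CellTiter-Glo luminescence after a minimum 48 h, 37 C compound exposure with 20 nM CPT in Tdp1-knockout DT40 cells stably expressing hTDP1, seeded 400/well; qHTS titration format.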
IL1B secr inh: inflammasome signaling inhibition, IL-1 beta readout; AID 743279; 360,000 tested, 4.7% active; THP-1 LPS/ATP IL-1B secretion, AlphaLISA, 16 h; hits give low values; activity change, % at 57.5 µM; in the data active = activity change below about -50%; inconclusive = mostly about -30% to -49%
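THP-1 cells pretreated 1 hr with compounds (up to 57.5 uM final), then stimulated with LPS (250 ng/mL final) plus ATP (1.25 mM final); secreted IL-1B measured by AlphaLISA after 16 hr, decreased signal indicating inhibition.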
CtBP-E1A inh: inhibitors of CtBP/E1A interaction; AlphaScreen GST-E1A/His-CtBP binding, 1536-well; hits give low values; activity change, % (concentration not given with the values); 340,000 tested, 0.49% active; AID 651724; in the data active = activity change below about -65%; inconclusive = mostly about -30% to -63%
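In 5 uL wells, 23 nL compound meets equimolar GST-E1A and His-CtBP (5X stock 125 nM each) for 2 h, 37 °C. Beads (5X, 50 ug/mL) then 1 h, 37 °C, dark.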
TDP1 inh: blocks human tyrosyl-DNA phosphodiesterase 1; recombinant TDP1, AlphaScreen DNA substrate cleavage; Potency, µM (series often up to 130 µM), for the others: at the top dose activity change, negative = inhibition, actives largely listed as inhibitors; 350,000 tested, 0.28% active; AID 485290; also: potency is read from the fitted curve at half-maximal effect; nearly all actives have a fitted effect of over 40% in size
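Recombinant human Tdp1 (E. coli-expressed, 1 nM final) preincubated with compounds 15 min at room temperature, then 5'-biotin/3'-phosphotyrosine-FITC DNA substrate (15 nM final) added for 5 min. AlphaScreen beads (10 ug/ml final) added 10 min; cleavage lowers signal.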
TDP1 cell noCPT: qHTS for Inhibitors of human tyrosyl-DNA phosphodiesterase 1 (TDP1): qHTS in cells in absence of CPT. DT40 Tdp1-/- hTDP1 cells, no CPT, ATP luminescence, 48 h. Potency, µM (top dose mostly 46.2 µM), for the others: top-dose activity change, negative = growth inhibition, hits mostly inhibitors. 420,000 tested, 15% active; also: potency is read from the fitted curve at half-maximal effect; nearly all actives have a fitted effect of over 55% in size
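No-CPT arm: Tdp1-/-;hTDP1 DT40 cells (400/well) plus compounds, incubated ≥48 hr at 37 °C. Readout CellTiter-Glo luminescence.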
* hit, by the source's call; ? = inconclusive; . = no result shown; ! = a repeat was not active; [ ] = dose if it differs, or a comment. Unless noted, calls follow the shape of the dose curve; as a rule, active = well fitted curve in the direction sought with a large enough effect; inconclusive = small, poorly fitted or top-dose-only effect, or another doubt; inactive = no such curve, though single readings can be large; an effect the other way counts as inactive or inconclusive. % is scaled to controls: 0 for no effect and ±100 for the full control effect.

SMILES	Six1-Eya2 blk	DT40 TDP1 CPT	IL1B secr inh	CtBP-E1A inh	TDP1 inh	TDP1 cell noCPT
COc1ccc(C(=O)O/N=C2\CCS(=O)(=O)c3sccc32)cc1	4	1%	29	1	-3%	5%
CCOC(=O)c1cc2c(ccn2C)n1CC(=O)N1CCN(c2cccc(C(F)(F)F)c2)CC1	-25	16µM*	-1	-26	5%	16µM*
O=C(/C=C/c1ccccc1)NC(NC(=S)Nc1ccc(C(=O)O)cc1)C(Cl)(Cl)Cl (stereo not drawn)	?	-5%	14	-4	0%	-7%
CCCCCCC[n+]1c(/C=C/c2ccc(N(C)C)cc2)sc2ccccc21	.	0.16µM*	.	.	.	0.28µM*
O=C(N[C@@H](c1ccccc1)[C@@H]1C[C@H]1C(=O)NCc1ccccc1)OCc1ccccc1	.	.	.	.	4%	.
COc1cc(C(=O)Nc2cccc(-c3nc4cc(C)ccc4o3)c2)cc(OC)c1OC	1	23µM*	-5	0	8%	?
COc1ccccc1CNC(=O)C1CCN(Cc2nc(-c3cccc(Cl)c3)oc2C)CC1	4	21µM*	-28	1	-9%	?
COC(=O)/C=C/c1ccccc1CN1[C@@H](CC(=O)OC)c2ccccc2S1(=O)=O	-24	-24%	15	-83*	1%	-9%
Cc1cc(C)n(-c2cccc(C(=O)NCC3Cc4cccc(-c5cccnc5)c4O3)c2)n1 (stereo not drawn)	.	?	.	.	.	15µM*
CC(C)c1nc2ccc(Br)cn2c1NC1CCCC1	-3	-2%	17	13	0%	-1%
CCOC(=O)N1CCC(N2C(=O)c3ccccc3C2Nc2ccccc2C)CC1 (stereo not drawn)	-2	?	1	2	9%	?
Cc1cc(=O)[nH]c(SCC(=O)/C=C2\N(C)c3ccccc3C2(C)C)n1	-23	?	-15	-12	8%	9.2µM*
COC(=O)c1sccc1S(=O)(=O)N(CC(=O)Nc1ccc(C)cc1)c1ccccc1	.	?	.	.	7%	21µM*
CC1CC1c1ccc(/C=C(\C#N)C(=O)Nc2ccc(Cl)cc2)o1 (stereo not drawn)	-2	?	-14	-2	3%	16µM*
O=C(NCc1ccco1)c1cccc(S(=O)(=O)N2CCOCC2)c1	-1	-13%	3	6	6%	-1%
O=C(Nc1ccc2ncccc2c1)c1ccccc1	-1	?	29	12	.	?
CCCc1ncc(CN2CCCC(C(=O)Nc3ccc(-c4cccc(OC)c4)cc3)C2)cn1 (stereo not drawn)	-4	23µM*	-9	-26	10%	?
CSc1cc(-c2ccccc2)n(Cc2ccc(Cl)cc2Cl)c(=O)c1C#N	-3	18µM*	29	4	2%	23µM*
CCOc1ccc(CSC(=N)N)cc1Cl	10	15µM*	-52*	.	.	12µM*
Cc1noc(C)c1S(=O)(=O)Nc1ccc2c(c1)C(=O)N([C@H](C)CO)C[C@H](C)[C@@H](CN(C)Cc1ccc(C(=O)O)cc1)O2	6	-7%	8	4	2%	8%
COC(=O)CCCC1=CC2=C(c3ccccc3)C(=O)C(C)(OC(=O)C3CCCC3)C(=O)C2=CN1CC1CC1 (stereo not drawn)	-11	-11%	15	.	4%[12.3 µM]	-10%
O=C(c1cccc(N2CCCC2=O)c1)N1CCN(c2cccc(Cl)c2)CC1	-9	?	4	.	0%	3.3µM*
COc1ccc(S(=O)(=O)Nc2ccc3c(c2)sc(=O)n3C)cc1Cl	.	23µM*	.	.	2%	18µM*
Cc1ccc(NC(=O)c2c(C)oc3ncnc(N4CCCCC4)c23)c(C)c1	.	18µM*	.	.	4%	?
CSc1nc(N(C)NC(=O)c2ccc(F)cc2)c2ccccc2n1	9	0.58µM*	75	-3	0%	0.73µM*
COc1cc(C#Cc2ccc3cc(C(C)(C)O)oc(=O)c3c2)cc(OC)c1	-1	?	-5	1	0%	?
C(=C\c1ccccn1)/c1ccccc1	.	-6%	.	.	.	-7%

Compound activity: PubChem, National Center for Advancing Translational Sciences (NCATS)
